Data reported in PMC11006913.

Experiments:
Assay in all cases: PBM; 200 nM protein, PBS
Conditions in all cases: dsDNA, one strand shown
HOXA2 [1] = target: HOXA2 (Homo sapiens, UniProt O43364 129-215, R185T)
HOXA2 [2] = target: HOXA2 (Homo sapiens, UniProt O43364 129-215, R185K)
HOXA2 [3] = target: HOXA2 (Homo sapiens, UniProt O43364 129-215, Y150S)
HOXA2 [4] = target: HOXA2 (Homo sapiens, UniProt O43364 129-215)
VAX1 [5] = target: VAX1 (Homo sapiens, UniProt Q5SQQ9 86-172, T142I)
VAX1 [6] = target: VAX1 (Homo sapiens, UniProt Q5SQQ9 86-172)
VAX1 [7] = target: VAX1 (Homo sapiens, UniProt Q5SQQ9 86-172, K157R)
VAX1 (Homo sapiens, UniProt Q5SQQ9 86-172, K157R), sequence (Q5SQQ9 86-172 K157R): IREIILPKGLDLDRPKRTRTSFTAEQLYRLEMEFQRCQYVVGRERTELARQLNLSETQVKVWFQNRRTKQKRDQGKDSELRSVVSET

HOXA2 (Homo sapiens, UniProt O43364 129-215, R185K), sequence (O43364 129-215 R185K): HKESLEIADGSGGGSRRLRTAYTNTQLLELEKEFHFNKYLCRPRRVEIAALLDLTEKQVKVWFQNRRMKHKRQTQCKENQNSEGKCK
HOXA2 (Homo sapiens, UniProt O43364 129-215, Y150S), sequence (O43364 129-215 Y150S): as the sequence (O43364 129-215 R185K) above, with Y22S, K57R counted along it
HOXA2 (Homo sapiens, UniProt O43364 129-215, R185T), sequence (O43364 129-215 R185T): as the sequence (O43364 129-215 R185K) above, with K57T counted along it
HOXA2 (Homo sapiens, UniProt O43364 129-215), sequence (O43364 129-215): as the sequence (O43364 129-215 R185K) above, with K57R counted along it
VAX1 (Homo sapiens, UniProt Q5SQQ9 86-172, T142I), sequence (Q5SQQ9 86-172 T142I): as the sequence (Q5SQQ9 86-172 K157R) above, with T57I, R72K counted along it
VAX1 (Homo sapiens, UniProt Q5SQQ9 86-172), sequence (Q5SQQ9 86-172): as the sequence (Q5SQQ9 86-172 K157R) above, with R72K counted along it

**Q.** Which results are given for CCCCCACC?
**A.** binding signal (HOXA2 [1]): 6.87 upbm affinity estimate (log intensity, higher = more binding, comparable within an allelic series); binding signal (HOXA2 [2]): 9.85 upbm affinity estimate (log intensity, higher = more binding, comparable within an allelic series); binding signal (HOXA2 [3]): 10.3 upbm affinity estimate (log intensity, higher = more binding, comparable within an allelic series); binding signal (HOXA2 [4]): 6.86 upbm affinity estimate (log intensity, higher = more binding, comparable within an allelic series)

**Q.** CTACATTA was tested. Which binding signal (HOXA2 [1]) did it give?
**A.** The binding signal was 10.6 upbm affinity estimate (log intensity, higher = more binding, comparable within an allelic series).

**Q.** What about the binding signal (HOXA2 [2]) of the same sequence?
**A.** The binding signal was 12.2 upbm affinity estimate (log intensity, higher = more binding, comparable within an allelic series).

**Q.** And the binding signal (HOXA2 [3])?
**A.** The binding signal was 10.8 upbm affinity estimate (log intensity, higher = more binding, comparable within an allelic series).

**Q.** And the binding signal (HOXA2 [4])?
**A.** Its binding signal is 10.8 upbm affinity estimate (log intensity, higher = more binding, comparable within an allelic series).

**Q.** How did the binding signal (HOXA2 [1]) turn out when CATTATGG was run?
**A.** The binding signal was 10.5 upbm affinity estimate (log intensity, higher = more binding, comparable within an allelic series).

**Q.** What about the binding signal (HOXA2 [2]) of the same sequence?
**A.** Its binding signal is 12.3 upbm affinity estimate (log intensity, higher = more binding, comparable within an allelic series).

**Q.** And the binding signal (HOXA2 [3])?
**A.** Its binding signal is 10.7 upbm affinity estimate (log intensity, higher = more binding, comparable within an allelic series).

**Q.** What about the binding signal (HOXA2 [4]) of the same sequence?
**A.** Its binding signal is 10.9 upbm affinity estimate (log intensity, higher = more binding, comparable within an allelic series).

**Q.** What does the source list for CTGGGGCC?
**A.** binding signal (HOXA2 [1]): 7.14 upbm affinity estimate (log intensity, higher = more binding, comparable within an allelic series); binding signal (HOXA2 [2]): 10.1 upbm affinity estimate (log intensity, higher = more binding, comparable within an allelic series); binding signal (HOXA2 [3]): 10.3 upbm affinity estimate (log intensity, higher = more binding, comparable within an allelic series); binding signal (HOXA2 [4]): 7.16 upbm affinity estimate (log intensity, higher = more binding, comparable within an allelic series)

**Q.** Which results are given for TACTTTAA?
**A.** binding signal (HOXA2 [1]): 9.67 upbm affinity estimate (log intensity, higher = more binding, comparable within an allelic series); binding signal (HOXA2 [2]): 11.6 upbm affinity estimate (log intensity, higher = more binding, comparable within an allelic series); binding signal (HOXA2 [3]): 10.8 upbm affinity estimate (log intensity, higher = more binding, comparable within an allelic series); binding signal (HOXA2 [4]): 9.6 upbm affinity estimate (log intensity, higher = more binding, comparable within an allelic series)

**Q.** With CAGCCACG as the sequence, how does the binding signal (HOXA2 [1]) read?
**A.** The binding signal was 7.22 upbm affinity estimate (log intensity, higher = more binding, comparable within an allelic series).

**Q.** And the binding signal (HOXA2 [2])?
**A.** Its binding signal is 10.5 upbm affinity estimate (log intensity, higher = more binding, comparable within an allelic series).

**Q.** And the binding signal (HOXA2 [3])?
**A.** Its binding signal is 10.4 upbm affinity estimate (log intensity, higher = more binding, comparable within an allelic series).

**Q.** What about the binding signal (HOXA2 [4]) of the same sequence?
**A.** Its binding signal is 7.24 upbm affinity estimate (log intensity, higher = more binding, comparable within an allelic series).

**Q.** With AGAGCCCC as the sequence, how does the binding signal (HOXA2 [1]) read?
**A.** Its binding signal is 7.28 upbm affinity estimate (log intensity, higher = more binding, comparable within an allelic series).

**Q.** What about the binding signal (HOXA2 [2]) of the same sequence?
**A.** Its binding signal is 10.2 upbm affinity estimate (log intensity, higher = more binding, comparable within an allelic series).

**Q.** And the binding signal (HOXA2 [3])?
**A.** The binding signal was 10.3 upbm affinity estimate (log intensity, higher = more binding, comparable within an allelic series).

**Q.** What about the binding signal (HOXA2 [4]) of the same sequence?
**A.** The binding signal was 7.25 upbm affinity estimate (log intensity, higher = more binding, comparable within an allelic series).

**Q.** How did the binding signal (HOXA2 [1]) turn out when CCTGCCAC was run?
**A.** The binding signal was 7.29 upbm affinity estimate (log intensity, higher = more binding, comparable within an allelic series).

**Q.** And the binding signal (HOXA2 [2])?
**A.** Its binding signal is 10.3 upbm affinity estimate (log intensity, higher = more binding, comparable within an allelic series).

**Q.** What about the binding signal (HOXA2 [3]) of the same sequence?
**A.** Its binding signal is 10.6 upbm affinity estimate (log intensity, higher = more binding, comparable within an allelic series).

**Q.** What about the binding signal (HOXA2 [4]) of the same sequence?
**A.** The binding signal was 7.12 upbm affinity estimate (log intensity, higher = more binding, comparable within an allelic series).

**Q.** How did the binding signal (HOXA2 [1]) turn out when CCCCCGTC was run?
**A.** The binding signal was 7.31 upbm affinity estimate (log intensity, higher = more binding, comparable within an allelic series).

**Q.** What about the binding signal (HOXA2 [2]) of the same sequence?
**A.** Its binding signal is 10.2 upbm affinity estimate (log intensity, higher = more binding, comparable within an allelic series).

**Q.** What about the binding signal (HOXA2 [3]) of the same sequence?
**A.** Its binding signal is 10.3 upbm affinity estimate (log intensity, higher = more binding, comparable within an allelic series).

**Q.** And the binding signal (HOXA2 [4])?
**A.** The binding signal was 7.2 upbm affinity estimate (log intensity, higher = more binding, comparable within an allelic series).

**Q.** What does the source list for ACCTCGCC?
**A.** binding signal (HOXA2 [1]): 7.06 upbm affinity estimate (log intensity, higher = more binding, comparable within an allelic series); binding signal (HOXA2 [2]): 10.2 upbm affinity estimate (log intensity, higher = more binding, comparable within an allelic series); binding signal (HOXA2 [3]): 10.4 upbm affinity estimate (log intensity, higher = more binding, comparable within an allelic series); binding signal (HOXA2 [4]): 6.93 upbm affinity estimate (log intensity, higher = more binding, comparable within an allelic series)

**Q.** GGTAACGA was tested. Which binding signal (HOXA2 [1]) did it give?
**A.** The binding signal was 9.98 upbm affinity estimate (log intensity, higher = more binding, comparable within an allelic series).

**Q.** What about the binding signal (HOXA2 [2]) of the same sequence?
**A.** The binding signal was 12.2 upbm affinity estimate (log intensity, higher = more binding, comparable within an allelic series).

**Q.** What about the binding signal (HOXA2 [3]) of the same sequence?
**A.** Its binding signal is 10.8 upbm affinity estimate (log intensity, higher = more binding, comparable within an allelic series).

**Q.** And the binding signal (HOXA2 [4])?
**A.** Its binding signal is 10 upbm affinity estimate (log intensity, higher = more binding, comparable within an allelic series).

**Q.** Which results are given for GTAATGAC?
**A.** binding signal (HOXA2 [1]): 12 upbm affinity estimate (log intensity, higher = more binding, comparable within an allelic series); binding signal (HOXA2 [2]): 13.1 upbm affinity estimate (log intensity, higher = more binding, comparable within an allelic series); binding signal (VAX1 [5]): 12.3 upbm affinity estimate (log intensity, higher = more binding, comparable within an allelic series); binding signal (HOXA2 [3]): 10.8 upbm affinity estimate (log intensity, higher = more binding, comparable within an allelic series); binding signal (HOXA2 [4]): 12.1 upbm affinity estimate (log intensity, higher = more binding, comparable within an allelic series)

**Q.** Which results are given for GGGAGCCC?
**A.** binding signal (HOXA2 [1]): 7.4 upbm affinity estimate (log intensity, higher = more binding, comparable within an allelic series); binding signal (HOXA2 [2]): 10.3 upbm affinity estimate (log intensity, higher = more binding, comparable within an allelic series); binding signal (VAX1 [6]): 7.23 upbm affinity estimate (log intensity, higher = more binding, comparable within an allelic series); binding signal (VAX1 [5]): 7.09 upbm affinity estimate (log intensity, higher = more binding, comparable within an allelic series); binding signal (HOXA2 [3]): 10.5 upbm affinity estimate (log intensity, higher = more binding, comparable within an allelic series); binding signal (HOXA2 [4]): 7.35 upbm affinity estimate (log intensity, higher = more binding, comparable within an allelic series); binding signal (VAX1 [7]): 7.13 upbm affinity estimate (log intensity, higher = more binding, comparable within an allelic series)

**Q.** CGAGAGGC was tested. Which binding signal (HOXA2 [1]) did it give?
**A.** Its binding signal is 7.16 upbm affinity estimate (log intensity, higher = more binding, comparable within an allelic series).

**Q.** And the binding signal (HOXA2 [2])?
**A.** Its binding signal is 10.3 upbm affinity estimate (log intensity, higher = more binding, comparable within an allelic series).

**Q.** And the binding signal (HOXA2 [3])?
**A.** Its binding signal is 10.4 upbm affinity estimate (log intensity, higher = more binding, comparable within an allelic series).

**Q.** What about the binding signal (HOXA2 [4]) of the same sequence?
**A.** The binding signal was 7.01 upbm affinity estimate (log intensity, higher = more binding, comparable within an allelic series).

**Q.** What does the source list for GCAACCCC?
**A.** binding signal (HOXA2 [1]): 7.26 upbm affinity estimate (log intensity, higher = more binding, comparable within an allelic series); binding signal (HOXA2 [2]): 10.1 upbm affinity estimate (log intensity, higher = more binding, comparable within an allelic series); binding signal (HOXA2 [3]): 10.4 upbm affinity estimate (log intensity, higher = more binding, comparable within an allelic series); binding signal (HOXA2 [4]): 7.17 upbm affinity estimate (log intensity, higher = more binding, comparable within an allelic series)

**Q.** For CAATCACA, which binding signal (HOXA2 [1]) is on record?
**A.** Its binding signal is 9.53 upbm affinity estimate (log intensity, higher = more binding, comparable within an allelic series).

**Q.** And the binding signal (HOXA2 [2])?
**A.** Its binding signal is 11.8 upbm affinity estimate (log intensity, higher = more binding, comparable within an allelic series).

**Q.** And the binding signal (HOXA2 [3])?
**A.** The binding signal was 10.8 upbm affinity estimate (log intensity, higher = more binding, comparable within an allelic series).

**Q.** And the binding signal (HOXA2 [4])?
**A.** The binding signal was 9.4 upbm affinity estimate (log intensity, higher = more binding, comparable within an allelic series).

**Q.** CCACCCCC was tested. Which binding signal (HOXA2 [1]) did it give?
**A.** The binding signal was 7.29 upbm affinity estimate (log intensity, higher = more binding, comparable within an allelic series).

**Q.** What about the binding signal (HOXA2 [2]) of the same sequence?
**A.** Its binding signal is 10.2 upbm affinity estimate (log intensity, higher = more binding, comparable within an allelic series).

**Q.** What about the binding signal (HOXA2 [3]) of the same sequence?
**A.** Its binding signal is 10.4 upbm affinity estimate (log intensity, higher = more binding, comparable within an allelic series).

**Q.** And the binding signal (HOXA2 [4])?
**A.** The binding signal was 6.98 upbm affinity estimate (log intensity, higher = more binding, comparable within an allelic series).
